# From PubChem BioAssay (NCATS)
# Inconclusive results are not listed. Where a call stands in place of a potency, no number is given. Unmarked numbers belong to inactive results. Active and inactive are the calls of the source. Calls follow the shape of the dose curve; as a rule, active = well fitted curve in the direction sought with a large enough effect; inconclusive = small, poorly fitted or top-dose-only effect, or another doubt; inactive = no such curve, though single readings can be large; an effect the other way counts as inactive or inconclusive.
# Legend:
# Hek293T = test: Primary qHTS to identify gynecologic anti-cancer compounds using libraries of approved drugs and bioactive compounds (AID 1345084); conditions: Gynecologic cancer cell panel viability, ATPlite luminescence, 48 h, control line for the selectivity index; series mostly up to 57.5 µM; also: nearly all actives have a fitted effect of over 55% in size; also: potency is read from the fitted curve at half-maximal effect
# Procedure, shortened: (§1)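 Cytotoxicity screen measuring ATP content by luciferase luminescence. Each compound is applied at five concentrations for 48 h at 37 C with 5% CO2.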
# JEG-3 = test: as above; conditions: Gynecologic cancer cell panel viability, ATPlite luminescence, 48 h; series mostly up to 57.5 µM
# Procedure, shortened: as §1
# OV90 = test: as above; conditions: Gynecologic cancer cell panel viability, ATPlite luminescence, 48 h; series mostly up to 57.5 µM
# Procedure, shortened: as §1
# PA-1 = test: as above; conditions: Gynecologic cancer cell panel viability, ATPlite luminescence, 48 h; series mostly up to 57.5 µM
# Procedure, shortened: as §1
# Tov-21-G = test: as above; conditions: Gynecologic cancer cell panel viability, ATPlite luminescence, 48 h; series mostly up to 57.5 µM
# Procedure, shortened: as §1
# Tov112D = test: as above; conditions: Gynecologic cancer cell panel viability, ATPlite luminescence, 48 h; series mostly up to 57.5 µM
# Procedure, shortened: as §1
# [1] = Drug repurposing screens with cells derived from glioblastoma tumor samples (AID 1345199); conditions: GBM patient neurospheres viability, ATP luminescence, 48 h; also: nearly all actives have a fitted effect of over 40% in size
# Procedure, shortened: (§2)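 Four patient lines of CD133+ GBM neurospheres were screened at several concentrations; hits were retested in those lines plus three slower-growing GBM lines, using 48-hour treatment and ATP-based viability.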
# astro = test: as above; conditions: viability, ATP luminescence, 48 h; series mostly up to 45.9 µM
# Procedure, shortened: as §2
# SKOV3 = test: Primary qHTS to identify gynecologic anti-cancer compounds using libraries of approved drugs and bioactive compounds (AID 1345084); conditions: Gynecologic cancer cell panel viability, ATPlite luminescence, 48 h; series mostly up to 57.5 µM; also: nearly all actives have a fitted effect of over 55% in size; also: potency is read from the fitted curve at half-maximal effect
# Procedure, shortened: as §1
# [2] = at 45.9 µM (top of the series), tumour line B
# [3] = at 45.9 µM (top of the series), tumour line D
# [4] = at 46 µM (top of the series), tumour line A
# [5] = at 46.1 µM (top of the series), tumour line C
Structure (SMILES),Potency (Hek293T),Potency (JEG-3),Potency (OV90),Potency (PA-1),Potency (Tov-21-G),Potency (Tov112D),"activity, negative = cell killing [1, 2]","activity, negative = cell killing [1, 3]","activity, negative = cell killing [1, 4]","activity, negative = cell killing [1, 5]",Potency (astro),Potency (SKOV3)
CN(C)CCOC(c1ccccc1)c1ccc(Br)cc1 (stereo not drawn),inactive,inactive,12.6 µM (active),inactive,inactive,inactive,,,,,,
Nc1c(I)cc(I)c(C(=O)N(CCC(=O)O)c2ccccc2)c1I,inactive,inactive,inactive,inactive,inactive,inactive,,,,,,
Nc1ncnc2nc[nH]c12,inactive,inactive,inactive,inactive,inactive,inactive,11.8%,4.13%,-8.57%,8.85%,inactive,
C[C@@H](O[C@H]1OCCN(Cc2n[nH]c(=O)[nH]2)[C@H]1c1ccc(F)cc1)c1cc(C(F)(F)F)cc(C(F)(F)F)c1,inactive,inactive,inactive,inactive,inactive,,,,,,,
CC1CCCCN1CCCOC(=O)c1ccc(OC2CCCCC2)cc1 (stereo not drawn),inactive,inactive,inactive,inactive,inactive,inactive,,,,,,
Cc1nc([N+](=O)[O-])cn1-c1ccc([N+](=O)[O-])cc1,inactive,inactive,inactive,inactive,inactive,inactive,-9.26%,-5.48%,-16.5%,4.99%,inactive,
Cc1ccc2ccc(Cl)cc2n1,inactive,inactive,inactive,inactive,inactive,inactive,,,,,,
O=C(CO)[C@@H](O)[C@H](O)[C@@H](O)CO,inactive,inactive,inactive,inactive,inactive,inactive,4.08%,-8.89%,-12.2%,8.07%,inactive,
NC(=O)NS(=O)(=O)c1ccc(Cl)cc1,inactive,inactive,inactive,inactive,inactive,inactive,,,,,,
CCOC(=O)C1=C(C)NC(C)=C(C(=O)OCC)C1c1ccccc1/C=C/C(=O)OC(C)(C)C,inactive,inactive,inactive,inactive,inactive,inactive,,,,,,
O=[N+]([O-])c1ccc(-c2nc(-c3ccc(F)cc3)c(-c3ccncc3)[nH]2)cc1,inactive,inactive,inactive,inactive,inactive,inactive,,,,,,
CN1Cc2cc(C(=O)N3CCC(C4CCNCC4)CC3)ccc2NC(CC(=O)O)C1=O (stereo not drawn),inactive,inactive,inactive,inactive,inactive,inactive,,,,,,
Nc1ccc([N+](=O)[O-])c(C(F)(F)F)c1,inactive,inactive,inactive,inactive,inactive,inactive,,,,,,
CC(NC(CCc1ccccc1)C(=O)O)C(=O)N1C(=O)N(C)CC1C(=O)O (stereo not drawn),inactive,inactive,inactive,inactive,inactive,inactive,,,,,,
C[C@H]1C[C@H](O)c2ccsc2S1(=O)=O,inactive,inactive,inactive,inactive,inactive,inactive,,,,,,
CCCN(CCC)C(=O)C(CCC(=O)OCCCN1CCN(CCOC(=O)Cc2c(C)n(C(=O)c3ccc(Cl)cc3)c3ccc(OC)cc23)CC1)NC(=O)c1ccccc1 (stereo not drawn),inactive,inactive,inactive,inactive,inactive,inactive,,,,,,
O=C(OCC(O)CO)c1ccccc1Nc1ccnc2c(C(F)(F)F)cccc12 (stereo not drawn),inactive,inactive,inactive,inactive,inactive,inactive,,,,,,
O=C(O)CNC(=O)CNC(=O)CNC(=O)CSC(=O)c1ccccc1,inactive,inactive,inactive,inactive,inactive,inactive,2.75%,-4.9%,-23.1%,-10.1%,inactive,
O=C(c1ccco1)N1CCNCC1,inactive,inactive,,inactive,inactive,inactive,,,,,,inactive
CN(C)CCOC1=Cc2ccccc2Sc2ccc(Cl)cc21,inactive,inactive,,inactive,inactive,inactive,,,,,,inactive
CN(C)c1cc2c(Nc3ccc4c(cnn4Cc4ccccc4)c3)ncnc2cn1,inactive,inactive,inactive,,inactive,inactive,,,,,,inactive
Cc1nc2n(c(=O)c1CCN1CCC(C(=O)c3ccc(F)cc3)CC1)CCS2,inactive,inactive,,inactive,inactive,inactive,,,,,,inactive
O=C(O)c1ccccc1Nc1cc(Cl)ccc1C(=O)O,inactive,inactive,,inactive,inactive,inactive,-6.14%,-11.1%,-27.3%,1.8%,inactive,inactive
CCC(=O)Oc1ccc2c(c1)CC[C@@H]1[C@@H]2CC[C@@]2(C)[C@H]1C[C@@H](OC(=O)CC)[C@@H]2OC(=O)CC,inactive,inactive,,inactive,inactive,inactive,,,,,,inactive
